According to the supplement of paper PMC10849652:
Of roughly 8,800 targets only a part is listed; those with a hit were picked by preference. About 0.5% of all pairs of compound and target were hits. A number with no mark means an inactive call.

Assays:
Assay in all cases: log2 fold change, soluble protein after heating vs DMSO (PISA); higher = thermal stabilisation; K562 lysate, 10 uM; active = over 0.2 and 3.5 SD of the protein, either way, in both replicates (recomputed)
[1] = compound: Cc1cn(-c2cc(NC(=O)c3ccc(C)c(Nc4nccc(-c5cccnc5)n4)c3)cc(C(F)(F)F)c2)cn1 [nilotinib]
Method in brief: (§1)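 Following dounce homogenisation of K562 pellets in PBS pH 7.4 with 1 mM MgCl2, crude extract at 1 mg/mL protein was incubated for 30 min with 10 μM compound. Aliquots were then heated for 3 min over 48°C-58°C and pooled, NP-40 was added to 0.5% at 4°C, and soluble protein was recovered as the supernatant at 21,000xg for 90 min. Channel-sum-equalised TMTpro 16plex LC-MS/MS quantified this protein. Each value, from duplicates, is a log-two fold change in thermal stability relative to solvent controls.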

[2] = compound: Cc1nc(Nc2n[nH]c3c2CN(C(=O)N[C@H](CN(C)C)c2ccccc2)C3(C)C)c2sccc2n1
Method in brief: as §1

[3] = compound: Cc1nc(Nc2ncc(C(=O)Nc3c(C)cccc3Cl)s2)cc(N2CCN(CCO)CC2)n1 [dasatinib]
Method in brief: as §1

[4] = compound: Cc1ncc(-c2ccnc(Nc3ccc(S(C)(=O)=O)cc3)n2)n1C(C)C
Method in brief: as §1

[5] = compound: Cn1cc(-c2ccc3c(c2)CCN3C(=O)Cc2cccc(C(F)(F)F)c2)c2c(N)ncnc21
Method in brief: as §1

[6] = compound: Cn1cc(CNCC2CCN(c3ncc(C(=O)NO)cn3)CC2)c2ccccc21 [quisinostat]
Method in brief: as §1

[7] = compound: Cn1cncc1[C@@](N)(c1ccc(Cl)cc1)c1ccc2c(c1)c(-c1cccc(Cl)c1)cc(=O)n2C [tipifarnib]
Method in brief: as §1

[8] = compound: NC(=O)Nc1cc(-c2cccc(F)c2)sc1C(=O)N[C@H]1CCCNC1
Method in brief: as §1

[9] = compound: NC(=O)c1cnc(N[C@@H]2CCCC[C@@H]2N)nc1Nc1cccc(-n2nccn2)c1
Method in brief: as §1

[10] = compound: NC1(c2ccc(-c3nc4ccn5c(=O)[nH]nc5c4cc3-c3ccccc3)cc2)CCC1
Method in brief: as §1

UniProt Q8WYN0, sequence (Q8WYN0 whole entry, looked up): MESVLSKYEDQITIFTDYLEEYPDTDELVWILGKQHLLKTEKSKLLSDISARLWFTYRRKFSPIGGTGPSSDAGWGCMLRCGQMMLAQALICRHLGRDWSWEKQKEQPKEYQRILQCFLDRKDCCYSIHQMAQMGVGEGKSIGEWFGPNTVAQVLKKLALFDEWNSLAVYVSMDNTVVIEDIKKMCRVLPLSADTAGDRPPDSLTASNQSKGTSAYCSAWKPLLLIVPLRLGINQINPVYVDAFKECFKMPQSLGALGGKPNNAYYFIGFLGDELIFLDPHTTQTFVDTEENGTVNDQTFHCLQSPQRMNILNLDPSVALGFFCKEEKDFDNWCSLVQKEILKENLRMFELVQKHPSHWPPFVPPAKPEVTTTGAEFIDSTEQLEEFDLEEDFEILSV
UniProt Q13554, sequence (Q13554 whole entry, looked up): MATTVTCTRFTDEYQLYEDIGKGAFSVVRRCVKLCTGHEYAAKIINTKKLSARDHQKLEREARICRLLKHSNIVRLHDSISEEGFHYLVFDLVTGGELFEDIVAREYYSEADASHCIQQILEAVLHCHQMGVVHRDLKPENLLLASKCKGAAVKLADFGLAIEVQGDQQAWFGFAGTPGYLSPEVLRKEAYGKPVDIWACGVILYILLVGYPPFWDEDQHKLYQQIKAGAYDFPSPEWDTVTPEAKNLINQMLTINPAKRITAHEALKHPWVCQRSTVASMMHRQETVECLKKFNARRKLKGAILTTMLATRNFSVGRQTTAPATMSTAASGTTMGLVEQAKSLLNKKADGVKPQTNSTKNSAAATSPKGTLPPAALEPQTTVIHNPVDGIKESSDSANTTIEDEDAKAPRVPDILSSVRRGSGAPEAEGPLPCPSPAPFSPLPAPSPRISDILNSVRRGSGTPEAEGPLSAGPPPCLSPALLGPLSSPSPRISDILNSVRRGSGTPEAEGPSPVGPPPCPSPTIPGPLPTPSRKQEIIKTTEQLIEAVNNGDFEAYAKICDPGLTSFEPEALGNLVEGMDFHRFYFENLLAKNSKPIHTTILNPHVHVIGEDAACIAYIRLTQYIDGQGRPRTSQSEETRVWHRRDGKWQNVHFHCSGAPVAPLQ
UniProt P16152, sequence (P16152 whole entry, looked up): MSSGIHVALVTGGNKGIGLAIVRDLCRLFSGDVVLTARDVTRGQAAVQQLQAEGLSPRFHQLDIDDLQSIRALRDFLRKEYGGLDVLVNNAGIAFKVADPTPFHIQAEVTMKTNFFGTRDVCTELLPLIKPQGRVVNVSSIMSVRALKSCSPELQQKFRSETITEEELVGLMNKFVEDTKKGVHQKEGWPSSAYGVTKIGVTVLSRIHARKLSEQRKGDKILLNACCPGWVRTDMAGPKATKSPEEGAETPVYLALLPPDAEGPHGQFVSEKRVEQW
UniProt Q86WR0, sequence (Q86WR0 whole entry, looked up): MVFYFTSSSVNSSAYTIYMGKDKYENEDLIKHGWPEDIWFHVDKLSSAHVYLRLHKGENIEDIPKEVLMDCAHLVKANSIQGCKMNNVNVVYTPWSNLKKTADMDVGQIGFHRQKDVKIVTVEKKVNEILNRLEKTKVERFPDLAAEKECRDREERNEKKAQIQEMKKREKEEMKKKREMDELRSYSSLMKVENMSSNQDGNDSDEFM
UniProt Q8IWY9, sequence (Q8IWY9 whole entry, looked up): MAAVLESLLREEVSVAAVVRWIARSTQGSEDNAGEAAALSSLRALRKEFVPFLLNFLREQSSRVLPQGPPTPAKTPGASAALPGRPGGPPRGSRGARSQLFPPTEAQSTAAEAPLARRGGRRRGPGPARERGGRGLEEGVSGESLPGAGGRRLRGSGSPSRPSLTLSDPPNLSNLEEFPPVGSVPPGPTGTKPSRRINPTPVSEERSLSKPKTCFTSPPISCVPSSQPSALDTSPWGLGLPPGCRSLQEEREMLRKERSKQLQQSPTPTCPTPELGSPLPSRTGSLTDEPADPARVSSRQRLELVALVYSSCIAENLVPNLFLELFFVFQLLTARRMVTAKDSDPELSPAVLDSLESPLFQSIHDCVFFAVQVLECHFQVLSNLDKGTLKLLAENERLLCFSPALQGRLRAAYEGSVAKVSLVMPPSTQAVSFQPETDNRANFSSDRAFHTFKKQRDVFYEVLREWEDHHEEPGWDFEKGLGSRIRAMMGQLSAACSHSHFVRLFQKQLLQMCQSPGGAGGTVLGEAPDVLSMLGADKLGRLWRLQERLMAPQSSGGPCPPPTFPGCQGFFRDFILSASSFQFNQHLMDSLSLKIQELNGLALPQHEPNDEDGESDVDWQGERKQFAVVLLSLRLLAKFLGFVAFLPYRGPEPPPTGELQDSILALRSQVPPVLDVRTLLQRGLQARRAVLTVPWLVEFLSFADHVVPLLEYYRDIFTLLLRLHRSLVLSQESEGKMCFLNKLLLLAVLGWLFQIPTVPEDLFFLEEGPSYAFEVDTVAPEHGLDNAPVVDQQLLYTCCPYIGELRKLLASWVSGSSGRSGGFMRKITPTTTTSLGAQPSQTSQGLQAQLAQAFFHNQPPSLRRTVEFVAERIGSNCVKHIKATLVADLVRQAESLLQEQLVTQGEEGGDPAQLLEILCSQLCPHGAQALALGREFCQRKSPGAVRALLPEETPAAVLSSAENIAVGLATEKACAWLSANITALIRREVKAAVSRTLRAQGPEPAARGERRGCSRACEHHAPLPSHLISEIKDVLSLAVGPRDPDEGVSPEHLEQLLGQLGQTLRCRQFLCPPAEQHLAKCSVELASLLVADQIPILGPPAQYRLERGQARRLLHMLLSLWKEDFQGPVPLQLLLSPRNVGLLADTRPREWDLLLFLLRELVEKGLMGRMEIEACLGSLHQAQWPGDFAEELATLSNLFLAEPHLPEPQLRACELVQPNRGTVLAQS
UniProt A8MTT3, sequence (A8MTT3 whole entry, looked up): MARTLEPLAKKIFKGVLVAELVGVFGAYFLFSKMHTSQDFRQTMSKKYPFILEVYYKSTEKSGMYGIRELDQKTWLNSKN
UniProt Q8NBU5, sequence (Q8NBU5 whole entry, looked up): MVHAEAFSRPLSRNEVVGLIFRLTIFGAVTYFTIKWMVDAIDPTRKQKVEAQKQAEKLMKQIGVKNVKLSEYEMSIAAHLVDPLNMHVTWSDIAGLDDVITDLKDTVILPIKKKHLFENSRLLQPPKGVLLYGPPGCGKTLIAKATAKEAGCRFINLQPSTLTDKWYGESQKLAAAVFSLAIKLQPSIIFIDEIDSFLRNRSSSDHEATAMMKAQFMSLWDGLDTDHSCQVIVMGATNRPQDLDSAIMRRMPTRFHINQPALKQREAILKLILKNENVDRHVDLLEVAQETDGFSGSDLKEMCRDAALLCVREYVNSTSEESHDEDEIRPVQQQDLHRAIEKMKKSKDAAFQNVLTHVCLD
UniProt Q5BKX5, sequence (Q5BKX5 whole entry, looked up): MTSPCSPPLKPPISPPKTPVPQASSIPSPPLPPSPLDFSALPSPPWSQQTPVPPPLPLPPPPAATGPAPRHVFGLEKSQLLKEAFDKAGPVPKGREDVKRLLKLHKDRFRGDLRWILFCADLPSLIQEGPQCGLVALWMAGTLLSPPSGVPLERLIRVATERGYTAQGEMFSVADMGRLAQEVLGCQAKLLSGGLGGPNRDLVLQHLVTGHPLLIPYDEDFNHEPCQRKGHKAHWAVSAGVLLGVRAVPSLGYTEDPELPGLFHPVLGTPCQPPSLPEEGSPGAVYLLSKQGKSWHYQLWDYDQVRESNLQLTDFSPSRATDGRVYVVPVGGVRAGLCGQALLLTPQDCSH
UniProt Q9UL45, sequence (Q9UL45 whole entry, looked up): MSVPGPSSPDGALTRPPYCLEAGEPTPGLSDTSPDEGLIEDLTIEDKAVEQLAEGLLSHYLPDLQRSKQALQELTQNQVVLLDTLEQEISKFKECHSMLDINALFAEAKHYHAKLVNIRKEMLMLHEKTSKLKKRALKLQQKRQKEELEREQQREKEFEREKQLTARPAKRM
UniProt Q8N7R7, sequence (Q8N7R7 whole entry, looked up): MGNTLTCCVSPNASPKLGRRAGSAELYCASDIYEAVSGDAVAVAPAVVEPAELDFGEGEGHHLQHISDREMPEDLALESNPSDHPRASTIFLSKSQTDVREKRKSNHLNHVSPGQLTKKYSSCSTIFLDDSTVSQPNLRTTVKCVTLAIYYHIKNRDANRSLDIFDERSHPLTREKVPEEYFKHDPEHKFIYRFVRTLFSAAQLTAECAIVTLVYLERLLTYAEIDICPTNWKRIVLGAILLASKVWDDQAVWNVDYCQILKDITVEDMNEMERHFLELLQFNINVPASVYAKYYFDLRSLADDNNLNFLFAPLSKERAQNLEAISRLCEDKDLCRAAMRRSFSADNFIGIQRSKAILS
UniProt Q96JB5, sequence (Q96JB5 whole entry, looked up): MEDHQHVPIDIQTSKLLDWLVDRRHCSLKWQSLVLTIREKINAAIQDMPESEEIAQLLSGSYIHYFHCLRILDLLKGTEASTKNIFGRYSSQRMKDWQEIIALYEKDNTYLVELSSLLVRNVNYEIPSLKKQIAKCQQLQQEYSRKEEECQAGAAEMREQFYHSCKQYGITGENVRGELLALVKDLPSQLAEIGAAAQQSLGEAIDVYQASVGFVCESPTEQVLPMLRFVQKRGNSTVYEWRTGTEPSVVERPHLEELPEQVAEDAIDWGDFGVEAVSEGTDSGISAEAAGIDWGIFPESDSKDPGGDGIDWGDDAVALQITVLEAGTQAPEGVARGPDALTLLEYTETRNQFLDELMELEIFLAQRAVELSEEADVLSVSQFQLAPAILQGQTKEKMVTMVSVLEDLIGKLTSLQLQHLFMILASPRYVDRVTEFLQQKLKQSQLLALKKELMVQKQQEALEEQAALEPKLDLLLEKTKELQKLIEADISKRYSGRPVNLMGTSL
UniProt P51946, sequence (P51946 whole entry, looked up): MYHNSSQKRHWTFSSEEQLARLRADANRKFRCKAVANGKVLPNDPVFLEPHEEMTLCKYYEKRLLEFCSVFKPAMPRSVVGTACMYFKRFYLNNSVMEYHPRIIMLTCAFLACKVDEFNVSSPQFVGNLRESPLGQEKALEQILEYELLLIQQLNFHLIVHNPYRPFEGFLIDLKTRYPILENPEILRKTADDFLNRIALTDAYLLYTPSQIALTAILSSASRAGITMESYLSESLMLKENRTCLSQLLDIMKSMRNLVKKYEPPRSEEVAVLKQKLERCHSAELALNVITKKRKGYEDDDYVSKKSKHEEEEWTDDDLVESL

Row | Target | log2 fold change [1] | log2 fold change [2] | log2 fold change [3] | log2 fold change [4] | log2 fold change [5] | log2 fold change [6] | log2 fold change [7] | log2 fold change [8] | log2 fold change [9] | log2 fold change [10]
1 | CAMK2B (UniProt Q13554) | -0.026 | 0.399 (active) | -0.055 | 0.026 | 0.023 | -0.205 | -0.035 | 0.295 | 0.089 | -0.045
2 | ATP6V1B1 (UniProt P15313) | -0.024 | 0.029 | 0.034 | -0.045 | -0.021 | -0.029 | -0.036 | 0.01 | 0.019 | 0.008
3 | CAPN15 (UniProt O75808) | 0.018 | -0.045 | -0.124 | 0.014 | 0.007 | 0 | 0.04 | 0.025 | -0.08 | 0.054
4 | C2CD5 isoform 3 (UniProt Q86YS7) | -0.036 | 0.074 | -0.053 | 0.046 | 0.01 | 0.013 | -0.053 | 0.024 | 0.01 | -0.044
5 | ATP11A (UniProt P98196) | -0.046 | -0.053 | 0.018 | 0.011 | 0.035 | 0.002 | 0.019 | 0.043 | -0.045 | -0.012
6 | BRAT1 (UniProt Q6PJG6) | 0.031 | -0.016 | -0.046 | 0.01 | 0.046 | -0.07 | 0 | 0.008 | 0.047 | -0.017
7 | ATAD1 (UniProt Q8NBU5) | 0.073 | -0.015 | 0.001 | -0.153 | 0.039 | -0.072 | -0.072 | -0.001 | 0.027 | -0.031
8 | BLOC1S6 (UniProt Q9UL45) | -0.073 | 0.036 | 0.093 | 0.093 | -0.008 | 0.042 | -0.063 | -0.049 | -0.023 | 0.096
9 | ATG4A (UniProt Q8WYN0) | -0.022 | 0.018 | -0.064 | 0.037 | -0.038 | -0.042 | -0.015 | 0.096 | -0.02 | 0
10 | ATG7 (UniProt O95352) | 0.02 | -0.03 | -0.026 | -0.032 | 0.037 | -0.039 | 0.03 | 0.058 | 0.01 | -0.02
11 | CCNC (UniProt P24863) | 0.013 | 0.035 | 0.04 | 0.202 | -0.017 | 0 | -0.049 | 0.048 | -0.007 | -0.029
12 | CCDC25 (UniProt Q86WR0) | 0.016 | -0.023 | -0.043 | -0.021 | -0.013 | -0.039 | 0.002 | 0 | 0.024 | -0.031
13 | CAD (UniProt P27708) | 0.004 | 0.013 | -0.094 | -0.001 | 0.038 | -0.02 | -0.005 | 0.023 | -0.006 | 0.004
14 | CDK16 isoform 2 (UniProt Q00536) | 0.043 | 0.412 | 0.033 | 0.433 (active) | -0.033 | -0.044 | -0.01 | -0.016 | 0.081 | -0.124
15 | BUD23 isoform 3 (UniProt O43709) | -0.003 | -0.008 | 0.035 | -0.084 | 0.035 | 0.009 | 0.015 | 0.035 | -0.076 | -0.017
16 | BCL2L12 (UniProt Q9HB09) | -0.12 | -0.007 | -0.129 | -0.004 | 0.046 | 0.022 | 0.075 | -0.041 | 0.121 | 0.013

Row | Target | log2 fold change [1] | log2 fold change [2] | log2 fold change [3] | log2 fold change [4] | log2 fold change [5] | log2 fold change [6] | log2 fold change [7] | log2 fold change [8] | log2 fold change [9] | log2 fold change [10]
17 | C19orf54 (UniProt Q5BKX5) | 0.012 | -0.006 | -0.037 | -0.016 | 0.006 | 0.006 | -0.007 | 0.098 | 0.016 | 0.003
18 | CCNYL1 (UniProt Q8N7R7) | -0.001 | -0.033 | 0.034 | 0.043 | -0.003 | -0.078 | -0.08 | 0.008 | 0.075 | -0.006
19 | CARS isoform 3 (UniProt P49589) | -0.019 | -0.007 | -0.024 | -0.007 | 0.012 | 0.048 | 0.007 | 0.004 | 0.001 | -0.01
20 | BAHCC1 (UniProt Q9P281) | -0.191 | 0.019 | -0.144 | -0.141 | -0.039 | -0.328 | 0.031 | -0.053 | 0.021 | 0.07
21 | CDAN1 (UniProt Q8IWY9) | -0.029 | 0.022 | -0.055 | -0.014 | -0.037 | -0.09 | -0.026 | 0.066 | 0.017 | -0.032
22 | ATP13A1 (UniProt Q9HD20) | 0.009 | 0.004 | 0.102 | 0.003 | 0.005 | 0.001 | -0.109 | -0.044 | 0.07 | 0.065
23 | CCDC47 (UniProt Q96A33) | -0.012 | -0.009 | -0.016 | 0.025 | -0.009 | 0.006 | -0.025 | 0.014 | 0.019 | -0.023
24 | CBR1 (UniProt P16152) | 0.046 | 0.046 | 0.1 | 0.076 | -0.02 | 0.113 | -0.001 | -0.021 | -0.02 | 0.016
25 | CBX1 (UniProt P83916) | 0.006 | -0.003 | 0.017 | 0 | -0.027 | -0.004 | -0.008 | -0.004 | 0.062 | 0.012
26 | CEBPZOS (UniProt A8MTT3) | 0.069 | -0.01 | 0.053 | 0.024 | 0.044 | 0.02 | -0.017 | -0.039 | -0.004 | -0.008
27 | CCNH (UniProt P51946) | -0.013 | 0.106 | 0.03 | -0.001 | 0.015 | 0.016 | -0.043 | -0.009 | 0.026 | 0.013
28 | BLM (UniProt P54132) | -0.002 | 0.014 | -0.013 | 0 | 0.048 | 0.109 | 0.041 | -0.013 | -0.025 | 0.018
29 | CCDC51 (UniProt Q96ER9) | -0.037 | -0.049 | -0.016 | 0.035 | -0.014 | 0.017 | -0.082 | 0.02 | -0.015 | -0.04
30 | CDK5RAP3 isoform 4 (UniProt Q96JB5) | 0.003 | -0.016 | -0.067 | 0.006 | 0.045 | -0.03 | -0.043 | 0.023 | 0.026 | -0.007
31 | CEP57L1 (UniProt Q8IYX8) | 0.246 | -0.129 | 0 | -0.014 | 0.34 | -0.101 | -0.015 | 0.041 |  | 0.031
